Data published in PubChem BioAssay AID372 (MTDP, 2006).
Out of some 100,000 compounds screened, about 770 (0.77%) were called active. What follows is part of a selection rich in actives, with near analogues and random picks from the rest. Unmarked numbers belong to inactive results. No stated cut-off is given here; in the data, active means inhibition above about 50%; inactive means the rest.

Target: Gag-Pol polyprotein (Human immunodeficiency virus type 1 group M subtype B (isolate HXB2)) (UniProt P04585)
Assay: RNase H inhibition, HIV 1 Gag Pol polyprotein, FRET biochemical assay, screening (AID 372)
Conditions: HIV-1 RT RNase H, FRET RNA/DNA substrate fluorescence; at 10 µM; active compounds read high

Which inhibition does the source give for `COc1ccc(OC)c(NC(=O)CN(CCc2ccccc2)S(=O)(=O)c2ccccc2)c1` here?
Its inhibition is 15%.

For `O=C(Nc1ccc(-c2nc3ccccc3[nH]2)cc1)c1cc2ccccc2o1`, which inhibition is on record?
Its inhibition is 51% (active).

For `COc1ccc(-c2nnc(NC(C)=O)s2)cc1`, which inhibition is on record?
The inhibition was 0%.

Which inhibition does the source give for `COC(=O)c1ccc(CSc2nnc(CCCN3C(=O)c4cccc5cccc(c45)C3=O)n2-c2ccccc2)cc1` here?
The inhibition was 15%.

How did the inhibition turn out when `CCCCCOC(=O)C1=C(C)NC(=O)NC1c1ccc(Br)cc1` (stereo not drawn) was run?
The inhibition was 20%.

Which inhibition does the source give for `Fc1cccc(-c2n[nH]c(=S)n2-c2ccccc2)c1` here?
The inhibition was 5%.

With `COc1ccc(CNC(=O)C(=O)Nc2ccccc2F)cc1` as the compound, how does the inhibition read?
The inhibition was 15%.

For `O=c1c2ccccc2c(-c2ccccc2)nn1Cc1cccc(Br)c1`, which inhibition is on record?
Its inhibition is 15%.

How did the inhibition turn out when `O=C(Nc1ccc([N+](=O)[O-])cc1)c1ccc(-c2cccc(Cl)c2)o1` was run?
Its inhibition is 10%.

With `COc1ccc(C(=O)Nc2ccc(NC(=O)c3ccc(Br)cc3)cc2)cc1[N+](=O)[O-]` as the compound, how does the inhibition read?
The inhibition was 59% (active).

Which inhibition does the source give for `Cc1ccc(C(=O)Nc2ccc3oc(-c4ccccc4Cl)nc3c2)cc1[N+](=O)[O-]` here?
The inhibition was 55% (active).

`CCc1c(C)sc(NC(=O)C2CC3CCC2C3)c1C#N` (stereo not drawn) was tested. Which inhibition did it give?
Its inhibition is 21%.

For `CC(=O)NC(NC(=S)Nc1sc2c(c1C#N)CCCC2)C(Cl)(Cl)Cl` (stereo not drawn), which inhibition is on record?
The inhibition was 20%.

Which inhibition does the source give for `O=C1Nc2ccccc2NC1C1OC(c2ccccc2)=CC1=O` (stereo not drawn) here?
Its inhibition is 0%.

With `CCOc1ccc(N2C(=O)/C(=C/c3cc(Br)c(O)c(OC)c3)C(=O)NC2=S)cc1` as the compound, how does the inhibition read?
The inhibition was 11%.

`Cc1cccc(OCC(=O)Nc2ccc3oc(-c4cccc(I)c4)nc3c2)c1` was tested. Which inhibition did it give?
Its inhibition is 22%.

How did the inhibition turn out when `Cc1cccc(-c2nc(-c3cccnc3)no2)c1` was run?
The inhibition was 27%.

`COc1ccc(C=Nc2ccc(C)c(F)c2)cc1OC` was tested. Which inhibition did it give?
The inhibition was 6%.

`COc1ccc(NC(=O)CSc2nc3ccc(N4C(=O)c5ccccc5C4=O)cc3s2)cc1` was tested. Which inhibition did it give?
Its inhibition is 56% (active).

Which inhibition does the source give for `O=C(N/N=C/c1ccc(O)c(O)c1)c1ccc(O)cc1` here?
The inhibition was 37%.

How did the inhibition turn out when `Cc1nn(-c2ccccc2)c2c1C(c1ccc(O)cc1)C(C#N)=C(N)O2` (stereo not drawn) was run?
The inhibition was 3%.

For `O=c1nc(/C=C/c2ccc(-c3ccc(F)c(Cl)c3)o2)cc(C(F)(F)F)[nH]1`, which inhibition is on record?
The inhibition was 48%.

`CCc1c(C)sc(NC(=O)C2CCCO2)c1C(N)=O` (stereo not drawn) was tested. Which inhibition did it give?
The inhibition was 0%.

`CC1=C(C(=O)OCCOc2ccccc2)C(c2ccc(O)cc2)C2=C(CC(c3ccccc3)CC2=O)N1` (stereo not drawn) was tested. Which inhibition did it give?
The inhibition was 9%.

`Cc1cccc(C2=N/C(=C/c3ccc([N+](=O)[O-])cc3)C(=O)N2c2ccc(O)cc2)c1` was tested. Which inhibition did it give?
Its inhibition is 44%.

Which inhibition does the source give for `CCCCn1c(O)c(/C=C2\C=Nc3ccccc32)c(=O)[nH]c1=O` here?
Its inhibition is 25%.

How did the inhibition turn out when `COc1ccc(N(CC(=O)NCc2ccccn2)S(=O)(=O)c2ccccc2[N+](=O)[O-])c(OC)c1` was run?
Its inhibition is 4%.

Which inhibition does the source give for `COc1cccc(N2C(=O)NC(=O)/C(=C/c3ccc(OC)c4ccccc34)C2=O)c1` here?
The inhibition was 31%.

With `CC(CO)(CO)N=Cc1c(O)n(-c2ccccc2)c(=S)[nH]c1=O` as the compound, how does the inhibition read?
Its inhibition is 0%.

With `CC(=O)N/C(=C\c1ccccc1)C(=O)NCC(=O)O` as the compound, how does the inhibition read?
The inhibition was 6%.

For `O=C1OC(c2ccccc2)=C/C1=C/c1ccc(Cl)cc1`, which inhibition is on record?
The inhibition was 7%.

For `Cc1c(CCNC(=O)c2ccccc2F)c2ccccc2n1Cc1ccccc1`, which inhibition is on record?
Its inhibition is 28%.

`Cc1sc2nc(-c3ccccc3)[nH]c(=O)c2c1C` was tested. Which inhibition did it give?
The inhibition was 10%.

`Clc1ccccc1OCCCn1ccnc1` was tested. Which inhibition did it give?
Its inhibition is 0%.

`O=C(COc1ccccc1[N+](=O)[O-])N/N=C/c1cc(I)ccc1O` was tested. Which inhibition did it give?
Its inhibition is 5%.

How did the inhibition turn out when `CC1=C(C(=O)Nc2ccc(C)cc2)C(c2ccc(Br)cc2)NC(=S)N1` (stereo not drawn) was run?
The inhibition was 10%.

With `O=C(CSc1n[nH]c(-c2ccncc2)n1)c1ccc(O)cc1O` as the compound, how does the inhibition read?
The inhibition was 15%.

For `CC(=O)C1=C(O)C(=O)N(Cc2ccccc2)C1c1ccc([N+](=O)[O-])cc1` (stereo not drawn), which inhibition is on record?
The inhibition was 12%.

For `C=CCC(C(=O)c1ccccc1)C(=O)C(C)(C)OC` (stereo not drawn), which inhibition is on record?
The inhibition was 7%.

`Nc1c(Cl)cc2c(c1Oc1ccccc1)C(=O)c1ccccc1C2=O` was tested. Which inhibition did it give?
Its inhibition is 8%.

How did the inhibition turn out when `Cc1ccc2nc(/C(C#N)=C/c3ccc(-c4cc([N+](=O)[O-])ccc4O)o3)[nH]c2c1` was run?
The inhibition was 6%.

Which inhibition does the source give for `O=C(O)c1ccc(/C=N/Nc2ccc([N+](=O)[O-])cc2)cc1` here?
The inhibition was 10%.

`O=C(/C=C/c1ccc(-c2ccc(Cl)cc2Cl)o1)c1ccc(F)cc1` was tested. Which inhibition did it give?
The inhibition was 27%.

Which inhibition does the source give for `O=C(O)c1ccccc1C(=O)Nc1ncc(S(=O)(=O)c2ccc([N+](=O)[O-])cc2)s1` here?
Its inhibition is 10%.

Which inhibition does the source give for `Cc1ccc2oc(-c3cc(NC(=O)c4ccc(I)cc4)ccc3O)nc2c1` here?
The inhibition was 10%.

For `COc1ccc(/C=C2\SC(=S)N(C3CCCCC3)C2=O)cc1O`, which inhibition is on record?
The inhibition was 5%.

With `O=C(Nc1ccc(Cl)c(Cl)c1)OCCOc1ccccc1` as the compound, how does the inhibition read?
The inhibition was 50% (active).

How did the inhibition turn out when `CCOc1cccc2c1N(C(=O)c1ccccc1)C(C)(C)C(=S)C2=C1SC(C(=O)OC)=C(C(=O)OC)S1` was run?
Its inhibition is 45%.

Which inhibition does the source give for `NC1=NC(=O)/C(=C/c2ccc(OC(=O)c3ccc(Cl)c(Cl)c3)cc2)S1` here?
Its inhibition is 18%.

Which inhibition does the source give for `CC(=O)Nc1ccc(NC(=O)c2cc(Cl)ccc2Cl)cc1` here?
The inhibition was 6%.

`Cc1oc2ccc(OCc3ccc([N+](=O)[O-])cc3)cc2c1C(=O)OC(C)C` was tested. Which inhibition did it give?
Its inhibition is 13%.

With `O=S(=O)(CCc1nnc(-c2ccc(Br)cc2)o1)c1ccc(Cl)cc1` as the compound, how does the inhibition read?
Its inhibition is 2%.

How did the inhibition turn out when `Fc1ccc(CN2CCc3c([nH]c4ccccc34)C2)cc1` was run?
Its inhibition is 0%.

`CC1=C/C(=N/S(=O)(=O)c2ccc(C)cc2)C=C(Cl)C1=O` was tested. Which inhibition did it give?
The inhibition was 17%.

`CCCCCCCC(=O)NNC(=O)c1cccs1` was tested. Which inhibition did it give?
Its inhibition is 0%.

With `CCOC(=O)c1c(NC(=O)c2cc(-c3ccccc3)nc3ccccc23)sc(C(N)=O)c1C` as the compound, how does the inhibition read?
Its inhibition is 24%.

With `Cc1ccc(-c2n[nH]c(=S)n2N=Cc2ccc(-c3ccccc3)cc2)cc1` as the compound, how does the inhibition read?
The inhibition was 56% (active).

Which inhibition does the source give for `Cc1ccc(-c2nc3ccccc3c(=O)[nH]2)cc1` here?
Its inhibition is 7%.

Which inhibition does the source give for `O=C1/C(=C\c2ccc(O)c(O)c2)SC(=S)N1c1ccc(F)cc1` here?
The inhibition was 74% (active).

`Cc1cc(C(=O)Nc2cc(-c3nc4ccccc4s3)ccc2Cl)ccc1[N+](=O)[O-]` was tested. Which inhibition did it give?
Its inhibition is 52% (active).

For `O=C(NNC(=O)c1cccc(C(=O)NNC(=O)c2ccc(Br)cc2)c1)c1ccc(Br)cc1`, which inhibition is on record?
Its inhibition is 53% (active).

Which inhibition does the source give for `Cc1cc(-c2ccc(/C=C3/C(=O)NN(c4ccc(F)cc4)C3=O)o2)c([N+](=O)[O-])cc1C` here?
The inhibition was 5%.

Which inhibition does the source give for `O=S1(=O)CCC(NC(=S)N/N=C/c2ccc(Cl)c(Cl)c2)C1` (stereo not drawn) here?
Its inhibition is 13%.

For `O=C1CC(c2ccccc2)CC(O)=C1C=NCc1ccc(F)cc1` (stereo not drawn), which inhibition is on record?
Its inhibition is 8%.

Which inhibition does the source give for `O=C(Oc1ccc(Cl)cc1)c1ccc(Cl)cc1` here?
Its inhibition is 11%.

`O=[N+]([O-])c1ccccc1S(=O)(=O)NCCSCc1ccc(Cl)cc1` was tested. Which inhibition did it give?
Its inhibition is 50% (active).

With `CC(C)(C)c1ccc(C(C)(C)C)c(Oc2ccccc2)c1O` as the compound, how does the inhibition read?
Its inhibition is 8%.

How did the inhibition turn out when `O=[N+]([O-])c1ccc(-c2ccco2)c(Cl)c1` was run?
The inhibition was 14%.

With `Cc1[nH]n(-c2ccccc2)c(=O)c1N=Nc1ccccc1Br` as the compound, how does the inhibition read?
Its inhibition is 5%.

`Cc1cc2nc(-c3ccc(NC(=O)c4cccc([N+](=O)[O-])c4C)cc3)oc2cc1C` was tested. Which inhibition did it give?
The inhibition was 15%.

How did the inhibition turn out when `COc1cc(-c2csc(/C(C#N)=C/Nc3cccc(F)c3)n2)ccc1O` was run?
Its inhibition is 57% (active).

With `CCOc1ccc(C(=O)Nc2ccc(CC)cc2)cc1[N+](=O)[O-]` as the compound, how does the inhibition read?
The inhibition was 9%.

With `COc1cc(/C=C2\SC(=Nc3ccc(C)c(Cl)c3)NC2=O)ccc1C` as the compound, how does the inhibition read?
The inhibition was 56% (active).

How did the inhibition turn out when `COc1ccc(-c2nc3cc(NC(=O)c4ccc(F)cc4)ccc3o2)cc1Cl` was run?
The inhibition was 13%.

How did the inhibition turn out when `CCCC(C)C(=O)Nc1cccc(C)c1C` (stereo not drawn) was run?
The inhibition was 10%.

With `O=C(COc1ccc(Br)cc1Cl)Nc1ccc2c(c1)OCCO2` as the compound, how does the inhibition read?
Its inhibition is 50% (active).

`COc1ccc(N(CC(=O)NCCSCc2ccc(Cl)cc2)S(C)(=O)=O)cc1Cl` was tested. Which inhibition did it give?
Its inhibition is 38%.

`COc1cc(NC(=O)c2cc(Cl)ccc2OC)ccc1NC(=O)c1cc2ccccc2o1` was tested. Which inhibition did it give?
The inhibition was 55% (active).

For `CCOc1ccc(/C=C(/C#N)c2ccc(Cl)cc2)cc1Cl`, which inhibition is on record?
The inhibition was 54% (active).

For `CC(C)(C)NC(=O)C(=O)N/N=C/c1cccc2ccccc12`, which inhibition is on record?
The inhibition was 10%.

Which inhibition does the source give for `O=C(N/N=C/c1ccc(Cl)c([N+](=O)[O-])c1)c1cc(O)cc(O)c1` here?
The inhibition was 3%.

`COc1ccc(OC)c(N(CC(=O)N(Cc2ccccc2)Cc2ccccc2)S(=O)(=O)c2ccccc2)c1` was tested. Which inhibition did it give?
Its inhibition is 21%.

With `Cc1ccc(NC(=O)/C=C/c2ccc3c(c2)OCO3)c(C)c1` as the compound, how does the inhibition read?
Its inhibition is 10%.

With `C=CCNc1nc(-c2ccc(Cl)cc2)nc2ccccc12` as the compound, how does the inhibition read?
Its inhibition is 8%.

`COC(=O)c1ccccc1NS(=O)(=O)c1ccc(Cl)cc1` was tested. Which inhibition did it give?
Its inhibition is 12%.

`O=C(CSc1nc2ccccc2s1)NNC(=O)NC1CCCCC1` was tested. Which inhibition did it give?
The inhibition was 0%.

`COc1cccc(N2C(=O)/C(=C/c3ccc(O)c(OC)c3)SC2=S)c1` was tested. Which inhibition did it give?
The inhibition was 22%.

How did the inhibition turn out when `O=C(Nc1ccccc1I)c1ccc(C(=O)Nc2ccccc2I)cc1` was run?
The inhibition was 0%.

Which inhibition does the source give for `O=C(COc1ccc([N+](=O)[O-])cc1)Nc1ccc2oc(-c3ccccc3Cl)nc2c1` here?
The inhibition was 53% (active).

Which inhibition does the source give for `CCC(C(=O)Nc1nc(-c2ccccc2)c(C)s1)c1ccccc1` (stereo not drawn) here?
The inhibition was 10%.

How did the inhibition turn out when `CCOc1ccc(C(=O)NC(=S)Nc2ccc3oc(-c4ccc(C)cc4)nc3c2)cc1Cl` was run?
The inhibition was 10%.

Which inhibition does the source give for `COc1ccc(OC)c(NC(=O)c2cnccn2)c1` here?
Its inhibition is 6%.

With `COc1ccc(-c2ccc(/C=C3/C(=O)NN(c4ccc(C)c(Cl)c4)C3=O)o2)c([N+](=O)[O-])c1` as the compound, how does the inhibition read?
Its inhibition is 24%.
